Assay results: ChEMBL document CHEMBL4513216, “Probing the Open Global Health Chemical Diversity Library for Multistage-Active Starting Points for Next-Generation Antimalarials” (ACS Infect Dis, 2020)
The campaign covered roughly 69,000 compounds. About 8,600 (12%) showed an effect of 50% or more. The sample as a whole holds a higher share of strong results than the screen did.

The compounds below were run on Plasmodium berghei (assay: Screen against P. berghei liver stage (PbLuc), transformed with Luciferase, at 10uM). Conditions: tested at 10 uM.
Assay type: functional, HepG2

Compound	INHIBITION
CCc1cc(NCCc2cccnc2)n2nc(C)c(C)c2n1	-1.6%
CN(c1ncc(C(N)=O)cc1Cl)C1CCC(c2ccccc2)CC1 (stereo not given)	38.1%
Cc1nn(C)c2c(N3CCN(C(=O)C4CCCCC4)CC3)ncnc12	44.1%
Cc1csc(CNc2nc3c(s2)c(C)nn3C)n1	8.03%
CN1CC(=O)N(c2ccsc2)CC12CCN(S(=O)(=O)c1ccccc1)C2 (stereo not given)	-41.4%
Cc1nc2c(c(NCC(O)C(F)(F)F)n1)CCNCC2 (stereo not given)	93.2%
Cc1cc(OCC(=O)N2CCCC(c3nc(C)c(C)s3)C2)no1 (stereo not given)	0.914%
CC(C)c1cc(-c2cnn(C)c2C2CC2)c(C#N)c(N)n1	-14.3%
CCC(CC)n1ncc(C(=O)NS(=O)(=O)c2ccsc2)c1C	38.4%
CCN1CC2(CC1=O)CN(C(=O)NC(C)C)CCN(C(=O)C(C)C)C2 (stereo not given)	30.5%
Cc1ccc(CCNC(=O)NCCCC(N)=O)c(C)c1	-18.6%
Cc1ncn(-c2cc(N3CCN(S(C)(=O)=O)CC3)ncn2)c1C	51.5%
N#Cc1ccccc1C(=O)Nc1cccc(CN2CCC(CO)CC2)c1	-43.1%
Cc1cc(N2CCC(N(C)Cc3cc(=O)c(O)co3)CC2)nc(C)n1	28.7%
COc1ccc(N(C(=O)Cc2ccc(C)nc2)C(C)C)cc1F	-75%
Cc1cnc(CNC(=O)[C@@]23CCO[C@@H]2CCN(c2ncccn2)C3)cn1	9.51%
c1cc(CN2CCC(n3cc(CN4CCCC4)nn3)CC2)cs1	42.1%
Cn1ccc(CN2CCCC23CCN(Cc2ccccc2F)CC3)n1	53%
CCC(=O)N1CCN(C(=O)Nc2ccc(Cl)cc2)[C@H]2CS(=O)(=O)C[C@H]21	61%
COc1cccc(CN2CCC3(CCN(C(=O)[C@H]4CCCO4)CC3)C2)c1	43.2%
Cc1ncsc1CN1CCn2c(COc3cccnc3)cnc2C1C (stereo not given)	58.7%
COCCCN1C(=O)CC[C@H]2CN(Cc3ccc4nonc4c3)CC[C@H]21	53.4%
c1ccc(N2CCCC2)c(NCc2ccncc2)c1	75.7%
COCC(=O)N1CCC(=O)N(C2CCCC2)Cc2ccccc21	-20.1%
CNC(=O)[C@@H]1[C@H]2CNCCN2C[C@H]1c1ccccc1	11.6%
Cc1c2c(C(F)F)cc(SCC(=O)O)nc2nn1C	15.9%
Cn1cc(CN2C[C@H]3CCN(C(=O)c4cscn4)C[C@H]3C2)cn1	43.9%

Compound	INHIBITION
c1ncn(CC2CCCCN2Cc2cn3ccsc3n2)n1 (stereo not given)	25.45%
COCCNc1nc2c(c(NCc3ccncc3)n1)CCNCC2	-3.19%
CCN(C(=O)Nc1cc(C)on1)C(C)c1cccc(O)c1 (stereo not given)	-2.43%
COCC(C)N(Cc1ccccc1OC)C(=O)c1cc(C)[nH]c(=O)c1 (stereo not given)	29.4%
Cn1c(Cn2ccnc2)nnc1C1CCN(C(=O)c2cccnc2)CC1	-27.4%
CC(=O)N(Cc1noc(C)n1)C1CCN(Cc2cccc(C#N)c2)C1 (stereo not given)	-18%
c1cnc(N2CCOCC3(CCCN(c4nncs4)C3)C2)cn1 (stereo not given)	72%
Cc1nc(CN2CCCC23CCN(c2nc4ccccc4s2)CC3)co1	14.1%
Cn1nc(CN2CCCC2)c2c1CN(c1cnccn1)CC2	54.8%
CN1CCN(C2CCN(Cc3noc(C(C)(C)C)n3)CC2)C1=O	-21.5%
Cc1nc(N(C)C)ncc1C(=O)N[C@H]1Cc2ccccc2[C@@H]1N	2.7%
CC(C)N1CCC(CC(=O)N(C)C(C)c2cncs2)CC1 (stereo not given)	-3.58%
CC(NC(=O)CCCn1cnc2ccccc2c1=O)c1ncn[nH]1 (stereo not given)	11.1%
COc1c(CNCCc2c[nH]c3ccccc23)c(C)nn1C	30.1%
O=C(NC1CC1)c1cccc(S(=O)(=O)NCCc2nc(C3CC3)no2)c1	-86.5%
O=C(NCCN1CCCCCC1=O)Nc1cccnc1-n1cccn1	-15.4%
Cc1cccc(CN2CCC(c3nnsc3S(C)(=O)=O)CC2)n1	30.8%
CN1C(=O)[C@@H]2CC[C@H]1CN(Cc1cccc(OCc3ccccn3)c1)C2	47.5%
CC(Oc1ccc(F)cc1F)C(=O)N1CCC2(CCCO2)CC1 (stereo not given)	14.9%
CS(=O)(=O)N1CCC(Oc2ccc(C(=O)N3CCSCC3)cc2Cl)CC1	63.3%
CCc1ccc2c(c1)C(CCNC(=O)c1sccc1C)C(=O)N2 (stereo not given)	61.9%
Cc1ccoc1CNC(C)c1nnc2n1CCCC2 (stereo not given)	34.1%
COCCN1CCN(C)C2(CCN(C(=O)c3ccnnc3)CC2)C1=O	39.4%
CNC(=O)C1(CCCc2ccccn2)CN(Cc2nccn2C)C1	-40.1%
Cc1cnn(CC2CCCN2CC(=O)N(C)Cc2ccc(C)o2)c1 (stereo not given)	-10.3%
Cc1ccc(Cn2cc(C)c(N)n2)cc1	8.53%
CCc1nccn1-c1cncc(C2CCCN2)n1 (stereo not given)	51.7%

Compound	INHIBITION
O=C(NCC1CC1)[C@@H]1CCO[C@@H]2CCN(CCc3ccccc3)C[C@H]21	47.1%
Cc1cccc(-n2cc(CNc3ncnc4c3CCNCC4)cn2)c1	16%
Fc1cc(CN2CCOC3(CCOCC3)C2)ccc1Cl	-27.8%
O=C(c1cc(C2CCCCC2)no1)N1C[C@H]2CC(O)C[C@H]2C1 (stereo not given in full)	-15.1%
Cn1nc2c(cc1=O)CN(Cc1coc(-c3cccc(F)c3)n1)CC2	9.54%
O[C@]1(c2ccccn2)CC[C@@H]2CN(Cc3cccc4ncccc34)C[C@@H]21	27.9%
c1cncc(-c2noc(CN3CCOC(Cn4cccn4)C3)n2)c1 (stereo not given)	16.1%
Cc1nnc(C2CCN(C(=O)c3ccc4nccnc4c3)CC2)s1	51.3%
O=C(C1CCOC1)N1CCc2ncnc(NC3CCC3)c2CC1 (stereo not given)	51.3%
c1ccc(CCN2CCC(OCC3CCCCO3)CC2)nc1 (stereo not given)	7.24%
Cc1ccc(-c2nnc(C3CCCN3S(=O)(=O)c3cnn(C)c3C)o2)s1 (stereo not given)	19.02%
CC1c2ncc(COc3cccnc3)n2CCN1Cc1cnn(C)c1 (stereo not given)	34%
Cc1c(C(C)N)cnn1-c1ccccn1 (stereo not given)	-12.1%
CC(C)c1csc(C2CCCN(C(=O)c3ccc[nH]3)C2)n1 (stereo not given)	59.1%
Cc1cccc(C2CCCN2C(=O)CCS(C)(=O)=O)c1C (stereo not given)	-8.84%
COC1CC2(CCN(Cc3ccc4c(c3)OCO4)CC2)C1	37.4%
NS(=O)(=O)CC1CCCN(C(=O)CCCC2CCCC2)C1 (stereo not given)	43.8%
O=C(O)C1(O)CCN(c2ccnc3c(C(F)(F)F)cccc23)CC1	-48.4%
COc1ccc2c(c1)CCCN2C(=O)CN1CCOC(C)C1 (stereo not given)	50.9%
O=C1CC2(CCN(Cc3ncc[nH]3)CC2)CN1Cc1ccc(Cl)cc1	12.4%
Cn1cnnc1C1CCN(C(=O)COCc2ccccc2Cl)CC1	39.2%
Cc1ccccc1CC1(CO)CCCN(c2ncnc3sccc23)C1 (stereo not given)	87.9%
Cc1nc(C)n(CC2CN(Cc3cccc4ccccc34)CCO2)n1 (stereo not given)	37.4%
Cc1nn(Cn2ccc(C(=O)N3CCCC3)n2)c(C)c1Cl	7.92%
O=C1O[C@@H]2CN(c3ccncc3)C[C@@H]2N1CCCc1ccc(F)cc1	75.2%
O=C1CCC(C(=O)N2CCOC(Cc3cccc4ccccc34)C2)=NN1 (stereo not given)	53.7%
Cc1nc(CN(C)C(=O)C2CCC(=O)N(CCN(C)C)C2)cs1 (stereo not given)	20.8%

Compound	INHIBITION
Cn1nc(CNC(=O)c2cccc(C(F)(F)F)c2)c2c1CCOC2	15.9%
O=C(CC1CC1)N1CCC2(COCc3cnc(-c4ccccc4)nc32)C1 (stereo not given)	-21.1%
c1ccc(-n2ccc(CNC3CCc4ncnn4C3)n2)cc1 (stereo not given)	16.45%
Cn1cc(CN2CCn3cc(CNC(=O)C4CCC4)nc3C2)cn1	14.4%
O=C(Cc1c(F)cccc1Cl)N1CCC(Nc2cccnn2)CC1	-8.225%
CCOC(=O)C1CCCN(Cc2cc(C#N)n(C)c2C)C1 (stereo not given)	24.7%
CCN1CCN(C(=O)c2cnc(Cc3c(Cl)cccc3Cl)nc2O)CC1	8.11%
CCn1cnnc1C1CCN(C(=O)c2ccnc(N(C)C)c2)CC1	31.6%
Cc1cccnc1CN1CCOC(Cc2cccc3ccccc23)C1 (stereo not given)	42.1%
Cc1nnc2n1CCN(C(=O)c1ccnc(N(C)C)c1)C2	21.6%
N#Cc1ccc(C(=O)O)nc1C=Cc1cccc(Br)c1	39.4%
CSc1ccc(NC(=O)Nc2ccc3c(c2)N(S(C)(=O)=O)CC3)cc1	49%
Cc1cc(C)cc(CCC(=O)N2CCN(c3cc(C)nc(N)n3)CC2)c1	80.5%
Cc1ccc([C@@H]2CN(S(=O)(=O)Cc3ccccc3)C[C@H]2N(C)C)cc1	55.2%
CN(C(=O)CNc1ccc(C#N)cc1)C1CCN(c2ccccn2)CC1	11.2%
c1cncc(CN2CCc3ncnc(C4CC4)c3CC2)c1	6.72%
N#Cc1cn[nH]c1NCc1cc(Br)ccc1O	27.5%
CC(C)(C)c1nc(CN2CCN(C(=O)c3cnccn3)CC2)cs1	20.8%
CN(Cc1ccc(O)cc1)C(=O)NCc1nnc2n1CCCCC2	-9.76%
CC(C)C(C)NC(=O)c1cc(Br)c2c(c1)OCCO2 (stereo not given)	23.5%
CCN1CCNC(=O)C12CCN(C(=O)Cc1ccsc1)CC2	-23.1%
Cc1occc1C(=O)NCC(=O)N(C)CCCOc1ccc(F)cc1	26.7%
CC1=CCN(S(=O)(=O)c2cccc(C(=O)N3CCOCC3)c2)CC1	37.1%
CC(=O)N1CC2(CCCN(Cc3ccc(Cl)cc3)C2)Cc2ccccc21 (stereo not given)	49.1%
